Experimental data: PubChem BioAssay (NCI)
Compounds without any hit were thinned out: in the full panel of roughly 79,000, 15% have a hit. The source made the active and inactive calls. No stated cut-off is given here; in the data, active means growth inhibition above about 70%; inactive means the rest.

assay: NCI Yeast Anticancer Drug Screen. Data for the sgs1 mgt1 strain (AID 161);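 further: 0% = growth of cultures given vehicle only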; conditions: S. cerevisiae sgs1 mgt1 strain, at 50.0 µM, hits give high values
Procedure, shortened: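 Genetically altered yeast, compound exposure, growth inhibition relative to vehicle.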

| SMILES | growth inhibition |
| --- | --- |
| Nc1nc(Cc2ccccc2)nc2[nH]ncc12 | 3.2% (inactive) |
| O=S(=O)(O)C(Nc1ccc(Cl)cc1)c1ccccc1 (stereo not given) | 4.6% (inactive) |
| CC(=O)OC1C=CCC2C(=O)C3=C(C(=O)c4ccccc4C3=O)C(=O)C12 (stereo not given) | 28% (inactive) |
| O=C(Cl)CN1C(=O)c2ccccc2C1=O | -14.5% (inactive) |
| Cc1cc(=O)[nH]c(NN)n1 | -1.85% (inactive) |
| O=C1CCCC/C1=C\c1ccc([N+](=O)[O-])cc1 | 29.4% (inactive) |
| CCN(CC)c1cccc(C(=O)OCCNCC(C)C)c1 | 5.05% (inactive) |
| COC(=O)CCC(C)C1CCC2C3CCC4CC5CCC4(C)C3(O5)C(Br)C(Br)C12C (stereo not given) | -32.5% (inactive) |
| Fc1cccc(C2SCc3nc4cc5ccccc5cc4n32)c1 (stereo not given) | 8.8% (inactive) |
| O=c1[nH][nH]c(=O)c2c1ncn2Cc1ccccc1 | 1.7% (inactive) |
| CC(=O)OCC1OC(n2nc(C#N)c(C#N)n2)C(OC(C)=O)C1OC(C)=O (stereo not given) | 3.15% (inactive) |
| c1ccc2c[n+]3cc4ccccc4cc3cc2c1 | 53.7% (inactive) |
| O=[N+]([O-])c1ccc(C=Nc2ccc3c(c2)Cc2ccccc2-3)cc1 | 9.9% (inactive) |
| CCOC(=O)c1ncn2c1[nH]c(=O)c1ccccc12 | -8.9% (inactive) |
| CCCc1ccc(N=Nc2ccc(C(=O)O)cc2)cc1 | -2.9% (inactive) |
| COC(=O)NN=C1C(C)(C)C(=NNC(=O)OC)C1(C)C | -8.6% (inactive) |
| CCCCCCCCCC/C=C/c1c(C)[nH]c2ccccc2c1=O | -6.3% (inactive) |
| CC1(O)CC2C=CC1CC2 (stereo not given) | 4.6% (inactive) |
| O=C(O)c1ccc(C(=O)c2ccc(C(=O)c3ccc(C(=O)O)cc3)cc2)cc1 | 3.65% (inactive) |
| NC1=NC=NCN1c1ccc(N)cc1 | 3.85% (inactive) |

| SMILES | growth inhibition |
| --- | --- |
| CC1(C)CC2=C(Sc3ccccc3N2)C(=O)C1C(=O)C(=O)Nc1cccc([N+](=O)[O-])c1 (stereo not given) | -11.7% (inactive) |
| COC(=O)c1ccccc1CC1Cc2cc3c(cc2C1)CCC3 | -0.7% (inactive) |
| Nc1ccn(C2OC(CCl)C(O)C2O)c(=O)n1 (stereo not given) | -4.15% (inactive) |
| Cn1c2nc(-[n+]3ccc(N4CCOCC4)cc3)nc-2c([O-])n(C)c1=O | -17.9% (inactive) |
| Nc1ncc2c(n1)SCC2 | -8.25% (inactive) |
| CC1C(c2ccccc2)=C(c2ccccc2)C(c2ccccc2)=C(c2ccccc2)C1c1ccccc1 (stereo not given) | 2.6% (inactive) |
| COC(=O)c1ccc(N(C)CC/C(CNc2nc(N)[nH]c(=O)c2[N+](=O)[O-])=N\NC(N)=O)cc1 | -2.4% (inactive) |
| O=C1c2ccccc2C(=O)N1/N=C/c1ccc([N+](=O)[O-])cc1 | -16.3% (inactive) |
| O=C(NCC1CC1)c1ccccc1NC(=O)c1cc2ccccc2oc1=O | 8.4% (inactive) |
| CN(C)CCC(C(=O)C(C)(C)C)c1ccccn1 (stereo not given) | -5.65% (inactive) |
| C=CCO[Si](C=C)(OCC=C)OCC=C | -5.35% (inactive) |
| Cc1ccc2c(c1)nc(-c1ccccn1)n2CCc1ccncc1 | 77% (active) |
| CN(C)CC1CCC/C(=C\c2ccccc2)C1=O (stereo not given) | 47.8% (inactive) |
| N#CC1=C(N)C(c2ccccc2)(c2ccccc2)CC1 | 8.15% (inactive) |
| CCOC(=O)/C=C\C(=O)O.[Mn] | -7.65% (inactive) |
| CC(=O)OCC(OC(C)=O)C1OC(OCc2ccccc2)C(OC(C)=O)C(OC(C)=O)C1OC(C)=O (stereo not given) | -17.6% (inactive) |
| NC(=O)C(=Cn1c(=S)[nH]c2ccccc21)C(N)=O | -19.1% (inactive) |
| Cc1ccc(S(=O)(=O)N(CC(O)c2ccccc2)CC(O)c2ccccc2)cc1 (stereo not given) | -18.2% (inactive) |
| CC(C)=C1CCC/C1=N\Nc1ccc([N+](=O)[O-])cc1[N+](=O)[O-] | 0.15% (inactive) |
| O=C(CCC(=O)Nc1ccc(Cl)c(Cl)c1)CC(=O)c1ccc2ccccc2c1 | 2.45% (inactive) |

assay: NCI Yeast Anticancer Drug Screen. Data for the cln2 rad14 strain (AID 165);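 further: 0% = growth equal to vehicle treated cultures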; conditions: S. cerevisiae cln2 rad14 strain, at 50.0 µM, hits give high values
Procedure, shortened: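 Each compound was tested on cln2 rad14 yeast. Inhibition of growth was calculated against vehicle-exposed controls.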

| SMILES | growth inhibition |
| --- | --- |
| Nc1nc(Cc2ccccc2)nc2[nH]ncc12 | -18.5% (inactive) |
| O=S(=O)(O)C(Nc1ccc(Cl)cc1)c1ccccc1 (stereo not given) | 12.5% (inactive) |
| CC(=O)OC1C=CCC2C(=O)C3=C(C(=O)c4ccccc4C3=O)C(=O)C12 (stereo not given) | 36.6% (inactive) |
| O=C(Cl)CN1C(=O)c2ccccc2C1=O | -14.3% (inactive) |
| Cc1cc(=O)[nH]c(NN)n1 | 23.1% (inactive) |
| O=C1CCCC/C1=C\c1ccc([N+](=O)[O-])cc1 | 10.1% (inactive) |
| CCN(CC)c1cccc(C(=O)OCCNCC(C)C)c1 | -39.7% (inactive) |
| COC(=O)CCC(C)C1CCC2C3CCC4CC5CCC4(C)C3(O5)C(Br)C(Br)C12C (stereo not given) | -33% (inactive) |
| Fc1cccc(C2SCc3nc4cc5ccccc5cc4n32)c1 (stereo not given) | -0.45% (inactive) |
| O=c1[nH][nH]c(=O)c2c1ncn2Cc1ccccc1 | -49.5% (inactive) |
| CC(=O)OCC1OC(n2nc(C#N)c(C#N)n2)C(OC(C)=O)C1OC(C)=O (stereo not given) | 8.05% (inactive) |
| c1ccc2c[n+]3cc4ccccc4cc3cc2c1 | 31.3% (inactive) |
| O=[N+]([O-])c1ccc(C=Nc2ccc3c(c2)Cc2ccccc2-3)cc1 | -20.1% (inactive) |
| CCOC(=O)c1ncn2c1[nH]c(=O)c1ccccc12 | 1.2% (inactive) |
| CCCc1ccc(N=Nc2ccc(C(=O)O)cc2)cc1 | -11.9% (inactive) |
| COC(=O)NN=C1C(C)(C)C(=NNC(=O)OC)C1(C)C | 27.1% (inactive) |
| CCCCCCCCCC/C=C/c1c(C)[nH]c2ccccc2c1=O | -6.5% (inactive) |
| CC1(O)CC2C=CC1CC2 (stereo not given) | 4% (inactive) |
| O=C(O)c1ccc(C(=O)c2ccc(C(=O)c3ccc(C(=O)O)cc3)cc2)cc1 | -52% (inactive) |
| NC1=NC=NCN1c1ccc(N)cc1 | -54.4% (inactive) |

| SMILES | growth inhibition |
| --- | --- |
| CC1(C)CC2=C(Sc3ccccc3N2)C(=O)C1C(=O)C(=O)Nc1cccc([N+](=O)[O-])c1 (stereo not given) | -35.9% (inactive) |
| COC(=O)c1ccccc1CC1Cc2cc3c(cc2C1)CCC3 | 12.9% (inactive) |
| Nc1ccn(C2OC(CCl)C(O)C2O)c(=O)n1 (stereo not given) | 4.1% (inactive) |
| Cn1c2nc(-[n+]3ccc(N4CCOCC4)cc3)nc-2c([O-])n(C)c1=O | -44.9% (inactive) |
| Nc1ncc2c(n1)SCC2 | -19.7% (inactive) |
| CC1C(c2ccccc2)=C(c2ccccc2)C(c2ccccc2)=C(c2ccccc2)C1c1ccccc1 (stereo not given) | -5.55% (inactive) |
| COC(=O)c1ccc(N(C)CC/C(CNc2nc(N)[nH]c(=O)c2[N+](=O)[O-])=N\NC(N)=O)cc1 | 6.25% (inactive) |
| O=C1c2ccccc2C(=O)N1/N=C/c1ccc([N+](=O)[O-])cc1 | -11.5% (inactive) |
| O=C(NCC1CC1)c1ccccc1NC(=O)c1cc2ccccc2oc1=O | 9.85% (inactive) |
| CN(C)CCC(C(=O)C(C)(C)C)c1ccccn1 (stereo not given) | -19.4% (inactive) |
| C=CCO[Si](C=C)(OCC=C)OCC=C | 10.7% (inactive) |
| Cc1ccc2c(c1)nc(-c1ccccn1)n2CCc1ccncc1 | 90.3% (active) |
| CN(C)CC1CCC/C(=C\c2ccccc2)C1=O (stereo not given) | 32.5% (inactive) |
| N#CC1=C(N)C(c2ccccc2)(c2ccccc2)CC1 | -0.45% (inactive) |
| CCOC(=O)/C=C\C(=O)O.[Mn] | -22.9% (inactive) |
| CC(=O)OCC(OC(C)=O)C1OC(OCc2ccccc2)C(OC(C)=O)C(OC(C)=O)C1OC(C)=O (stereo not given) | 44% (inactive) |
| NC(=O)C(=Cn1c(=S)[nH]c2ccccc21)C(N)=O | -0.5% (inactive) |
| Cc1ccc(S(=O)(=O)N(CC(O)c2ccccc2)CC(O)c2ccccc2)cc1 (stereo not given) | 3.5% (inactive) |
| CC(C)=C1CCC/C1=N\Nc1ccc([N+](=O)[O-])cc1[N+](=O)[O-] | -25.8% (inactive) |
| O=C(CCC(=O)Nc1ccc(Cl)c(Cl)c1)CC(=O)c1ccc2ccccc2c1 | 19.9% (inactive) |
